Experiment in all cases: NCI-60 one-dose screen, 48 h (100 = growth as untreated, 0 = no growth, -100 = all killed)
What all share (settings): 10 µM

For assay [1], the system named is HCT-15 colon.
Assay [2] deals with HT29 colon.
The test system of assay [3] is SNB-75 CNS.
Assay [4] concerns SNB-19 CNS.
Assay [5] concerns U251 CNS.
Assay [6] concerns PC-3 prostate.
For assay [7], the system named is SK-MEL-5 melanoma.
Assay [8] concerns UACC-62 melanoma.
In assay [9] the test system is LOX IMVI melanoma.
The subject of assay [10] is SK-MEL-28 melanoma.
In assay [11] the test system is SK-MEL-2 melanoma.
Assay [12] deals with SN12C renal.
For assay [13], the system named is UO-31 renal.
In assay [14] the test system is TK-10 renal.
Assay [15] concerns ACHN renal.
In assay [16] the test system is CAKI-1 renal.
The test system of assay [17] is A498 renal.
Assay [18] has as its system CCRF-CEM leukemia.
In assay [19] the test system is MOLT-4 leukemia.

The panel holds about 83,000 compounds, 20% with a hit somewhere; the sample as a whole holds those more often.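 Values shown are percent growth following 48 h exposure of cells in 96-well plates to a single concentration of compound; below 10 was considered active.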 A number with no mark means an inactive call. The source made the active and inactive calls.

In PubChem BioAssay (NCI) one finds growth data, which are given here for eight compounds.

On to `COc1cccc(C(=O)NNc2nc(N3CCOCC3)nc(N3CCN(C(c4ccccc4)c4ccccc4)CC3)n2)c1`, for which the growth in assay [1] is 89.2%; in assay [2] it was 95%; in assay [3] it was 71.5%; in [4] it was 86.3%; in assay [5], 85.2%; in assay [6], 55.1%. For the same compound, the growth in assay [7] was 53.3%; in assay [8], 65.8%; in assay [9], 83.1%; in [10], 93.4%; in [11] it was 85.3%; in assay [12] it was 75.3%. The growth in assay [13] was 39.7%; in [14], 86.7%; in [15], 76.3%; in assay [16] it was 44.7%; in [17] it was 51.3%; in assay [18] it was 85.1%. In [19], the growth was 63.2%.
As for `Cc1ccc(-c2cc(-c3cccc(Nc4ccnc5cc(Cl)ccc45)c3)nc3nc(N)[nH]c(=O)c23)cc1`, the growth in assay [1] is 99.4%; in assay [2], 97.5%; in assay [3], 76.9%; in assay [4], 84.8%; in [5], 88.5%; in [6], 95.8%. Besides, the growth was 99% in assay [7]; 97.7% in assay [8]; 92.8% in assay [9]; 110% in assay [10]; 87.6% in assay [11]; 96.6% in assay [12]. Further, the growth in assay [13] was 78.1%; in assay [14], 112%; in assay [15], 105%; in assay [16] it was 94.8%; in [17] it was 109%; in assay [18], 56.1%. For the same compound, the growth in [19] is 81.8%.
In the case of `O=C(COc1ccc(-c2nc3ccccc3[nH]2)cc1)N=Nc1c(O)[nH]c2ccccc12`, the growth in assay [1] was 105%; in assay [2] it was 100%; in assay [3], 104%; in assay [4] it was 93.4%; in assay [5], 55.9%; in assay [6] it was 86.5%. Further, the growth was 102% in assay [7]; 96.2% in assay [8]; 100% in assay [9]; 99.7% in assay [10]; 113% in assay [11]; 91.7% in [12]. Moreover, the growth in assay [13] is 93.4%; in assay [14] it was 128%; in [15], 98.7%; in assay [16] it was 99.2%; in assay [17] it was 86.4%; in assay [18] it was 4.95% (active). Also, the growth in [19] is 91.8%.
For `O=C(CCCC(=O)N/N=C/c1cc(Cl)ccc1O)N/N=C\c1cc(Cl)ccc1O`, the growth in assay [1] was 28.1%; in assay [2], 55.4%; in assay [3] it was 58.9%; in assay [4] it was 48.1%; in assay [5], 21%; in assay [6] it was 24%. The growth in assay [7] is -1.89% (active); in [8], -16.9% (active); in assay [9], 7.26% (active); in assay [10], 35.8%; in assay [11], 51.7%; in assay [12], 35.3%. Further, the growth in [13] is 5.41% (active); in assay [14] it was 32.3%; in [15], 23.1%; in assay [16], -1.73% (active); in [17], 63.5%; in assay [18] it was -0.225% (active). Besides, the growth in assay [19] was -12.9% (active).
For the compound `O=C(Nc1ccc(OCc2nnc(-c3ccccc3)o2)c(F)c1)Nc1ccc(Cl)c(Cl)c1`, the growth in [1] is 49.4%; in assay [2], 53%; in [3] it was 66.4%; in assay [4], 59.9%; in [5], 50.5%; in assay [6], 55.6%. The growth in [7] is 65.9%; in assay [8], 58%; in assay [9] it was 54.8%; in [10], 73%; in [11] it was 72.9%; in assay [12], 64%. Moreover, the growth in [13] is 68.5%; in assay [14], 66.2%; in assay [15], 39%; in [16], 68.4%; in assay [17], 12.4%; in [18], 37.6%. Also, in assay [19], the growth was 43.8%.
In the case of `CCc1ccc(-c2nnc(COc3ccc(-c4nc5ccccc5[nH]4)cc3OC)o2)cc1`, the growth was 52.9% in [1]; 61.7% in [2]; -27.1% (active) in assay [3]; 84.3% in assay [4]; 23.3% in [5]; 54.9% in assay [6]. Also, the growth is 80.2% in assay [7]; 91% in assay [8]; 24.5% in assay [9]; 93.5% in assay [10]; 96.7% in [11]; 21.7% in assay [12]. In addition, the growth in assay [13] was 56.8%; in [14], 16.7%; in assay [15], -13.9% (active); in [16], 60.1%; in [17] it was 88.8%; in [18], 61.8%. The growth in assay [19] is 71.8%.
`COc1cc(C)c2sc3ccccc3c(=O)c2c1NCCN(C)C`: the growth in [1] was 39.3%; in assay [2], 16.3%; in [3], 50.5%; in [4], 65.2%; in assay [5], 44.8%; in assay [6], 53.4%. Moreover, the growth is 36.9% in [7]; -90.3% (active) in assay [8]; 26.4% in [9]; 54.1% in assay [10]; 121% in [11]; 54.2% in assay [12]. Also, the growth in [13] was 32%; in [14], 61.9%; in assay [15], 38.4%; in assay [16], 39.7%; in [17], 55%; in assay [18] it was 22.6%. In assay [19], the growth is 1.59% (active).
Take `COc1ccc(-c2cn[nH]c2-c2cc(OC)c(OC)c(OC)c2)cc1`: the growth in assay [1] was 10.8%; in assay [2], 3.22% (active); in assay [3], 44.7%; in assay [4], 45.5%; in assay [5] it was 16.2%; in [6], 14.1%. The growth in assay [7] was -17.1% (active); in [8], 38%; in [9] it was 27.3%; in [10], 43.6%; in assay [11], 29.2%; in [12], 26.3%. Moreover, the growth is 33% in [13]; 58% in [14]; 20.7% in [15]; 17.4% in [16]; -12.1% (active) in assay [17]; 6.38% (active) in assay [18]. Further, the growth in [19] is 4.95% (active).
